NCOA1 inh – inhibits human SRC1 coactivator; inhibition, % at 3.6 µM; 0.12% of 360,000 active; HEK293 GAL4-SRC1 luciferase reporter, luminescence; AID 588354;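 active = inhibition above the campaign mean plus 3 SD, with each screening campaign given its own cutoff, cut at about 60% in these data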;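 note: 0% = DMSO treated cells and 100% = gossypol at 36 µM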
NCOA3 inh – human NCOA3 inhibition | Q9Y6Q9 | HEK293 GAL4-SRC3 luciferase reporter, luminescence | inhibition, % at 3.6 µM | 0.17% of 360,000 active | AID 588352;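 active = inhibition above a per-campaign cutoff, the mean of all compounds plus 3 SD, cut at about 60% in these data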;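 note: 0% = DMSO-treated cells and 100% = gossypol-treated cells at 36 µM; higher means less SRC3-driven luciferase light from the GAL4 reporter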
NCOA2 inhibitor – inhibits human steroid receptor coactivator 2; HEK293 GAL4-SRC2 luciferase reporter, luminescence; inhibition, % at 9 µM; AID 651957; 0.17% of 370,000 active;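 active = inhibition above the mean inhibition of all tested compounds plus 3 SD, set per campaign, cut at about 52% in these data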;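 note: 0% = DMSO treated cells and 100% = cells given Gossypol at 36 µM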
Target sequence (Q15596 whole entry, looked up, the tested form may be a part): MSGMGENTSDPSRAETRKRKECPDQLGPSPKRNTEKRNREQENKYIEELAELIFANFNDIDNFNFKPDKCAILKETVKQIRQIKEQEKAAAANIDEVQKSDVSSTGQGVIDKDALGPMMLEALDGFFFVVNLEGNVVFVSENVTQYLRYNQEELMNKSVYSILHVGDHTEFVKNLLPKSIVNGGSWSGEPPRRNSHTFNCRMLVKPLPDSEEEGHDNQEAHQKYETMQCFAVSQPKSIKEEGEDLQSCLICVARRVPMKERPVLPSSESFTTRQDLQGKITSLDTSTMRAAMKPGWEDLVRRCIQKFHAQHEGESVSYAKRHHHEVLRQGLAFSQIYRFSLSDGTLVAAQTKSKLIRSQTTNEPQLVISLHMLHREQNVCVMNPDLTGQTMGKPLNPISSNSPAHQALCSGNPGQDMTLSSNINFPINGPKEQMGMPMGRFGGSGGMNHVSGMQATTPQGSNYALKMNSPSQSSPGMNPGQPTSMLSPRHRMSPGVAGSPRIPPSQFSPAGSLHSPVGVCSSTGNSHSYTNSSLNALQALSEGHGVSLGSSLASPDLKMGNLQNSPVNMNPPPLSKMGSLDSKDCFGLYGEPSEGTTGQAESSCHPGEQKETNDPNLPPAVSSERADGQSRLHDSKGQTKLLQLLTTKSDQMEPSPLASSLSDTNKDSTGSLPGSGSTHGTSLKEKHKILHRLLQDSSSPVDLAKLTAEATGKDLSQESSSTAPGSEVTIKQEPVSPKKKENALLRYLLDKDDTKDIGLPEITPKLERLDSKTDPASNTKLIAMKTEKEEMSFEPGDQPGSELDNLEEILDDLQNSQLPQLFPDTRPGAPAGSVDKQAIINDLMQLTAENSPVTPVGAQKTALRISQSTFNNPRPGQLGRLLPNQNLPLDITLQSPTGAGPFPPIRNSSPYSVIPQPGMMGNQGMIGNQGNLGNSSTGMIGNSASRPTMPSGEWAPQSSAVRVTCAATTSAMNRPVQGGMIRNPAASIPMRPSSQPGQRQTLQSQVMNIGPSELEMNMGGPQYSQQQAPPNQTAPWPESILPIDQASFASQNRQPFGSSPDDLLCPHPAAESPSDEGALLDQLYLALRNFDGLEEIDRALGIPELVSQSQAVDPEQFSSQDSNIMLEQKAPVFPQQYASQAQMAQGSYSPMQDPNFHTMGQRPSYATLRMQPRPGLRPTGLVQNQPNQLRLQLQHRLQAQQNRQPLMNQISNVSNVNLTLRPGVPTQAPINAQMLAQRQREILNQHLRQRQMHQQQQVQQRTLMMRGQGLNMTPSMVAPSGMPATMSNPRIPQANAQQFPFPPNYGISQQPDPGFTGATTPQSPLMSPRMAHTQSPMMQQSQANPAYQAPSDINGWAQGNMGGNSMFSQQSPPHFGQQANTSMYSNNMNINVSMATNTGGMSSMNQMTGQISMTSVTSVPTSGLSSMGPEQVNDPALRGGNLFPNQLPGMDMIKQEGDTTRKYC
COUP-TFII inh – inhibitors of human COUP-TFII (NR2F2). 0.7% of 370,000 active. HEK293T NGFI-A luciferase reporter, luminescence. inhibition, % at 8.6 µM. AID 686940;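 active = inhibition above a per-plate cutoff, mean inhibition of test wells between control levels plus 3 SD, cut at about 38% in these data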;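 note: cells cotransfected with COUP-TFII expression vector driving the NGFI-A reporter; 0% = median of COUP-TF2 test wells and 100% = reporter-only cells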
NR5A2 inv ag – inverse agonists of human LRH-1 (NR5A2); O00482; HEK293T StAR-luciferase reporter, LRH-1 transfected, 24 h; inhibition, % at 3.6 µM; 0.13% of 360,000 active; AID 602396;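 active = inhibition above the mean inhibition of all tested compounds plus 3 SD, cut at about 73% in these data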;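 note: 0% = DMSO wells and 100% = reporter-only cells lacking LRH-1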
Gli-Sufu antag – blocks Gli-Sufu signaling in a luciferase reporter; Sufu-KO-LIGHT fibroblasts, Gli luciferase reporter luminescence; inhibition, % at 5 µM; 0.74% of 340,000 active;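 active = inhibition above about 55%, limit read from the data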;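 note: 0% = DMSO-treated cells and 100% = wells with medium but no cells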
Gli-Sufu confirm – confirmation of Gli-SUFU pathway antagonists. shares compounds with Gli-Sufu antag. Sufu-KO-LIGHT cells, Gli luciferase reporter, luminescence. inhibition, % at 5 µM. 40% of 2,500 active. AID 602428;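 active = mean inhibition at 5 µM reaching about 45%, limit read from the data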;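 note: plate controls were DMSO-treated cells for no effect and wells lacking cells for full effect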
SufuKO cytotox – counter-screen for Gli-SUFU antagonists: cytotoxicity; shares compounds with Gli-Sufu antag; Sufu-KO-LIGHT cells cytotoxicity, ATP luminescence; cytotoxicity, % at 5 µM; 32% of 2,500 active;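 active = mean cytotoxicity at 5 µM above about 25%, limit read from the data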;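 note: cells exposed to compound overnight for roughly 16 to 18 hours; plate controls were DMSO wells with cells for no effect and medium without cells for full effect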
Wnt3a cs – counter-screen for Gli-SUFU antagonists: Wnt3a reporter inhibition; shares compounds with Gli-Sufu antag; Wnt-LIGHT cells, Wnt3a-driven luciferase reporter, luminescence; inhibition, % at 6.25 µM; 20% of 2,500 active;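 active = mean inhibition above about 25%, limit read from the data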
Numbers without * were called inactive; . = no result given. This is a sample that favours compounds with a hit; in the whole collection about 1.3% have one here.

SMILES	NCOA1 inh	NCOA3 inh	NCOA2 inhibitor	COUP-TFII inh	NR5A2 inv ag	Gli-Sufu antag	Gli-Sufu confirm	SufuKO cytotox	Wnt3a cs
Cc1ccc(S(=O)(=O)N(C)CCCC(=O)Nc2ccc(F)cc2)cc1	-3	-6	6	1	13	4	.	.	.
CN1/C(=C\C(=S)NC(=O)c2ccccc2Cl)C(C)(C)c2ccccc21	-11	9	-23	9	0	73*	55*	31*	30*
Cc1ccc(N=c2c([N+](=O)[O-])nn(-c3ccc4c(c3)OCCO4)n2O)cc1F	48	45	22	17	-23	61*	65*	-2	70*
CCOc1ccc(C2C=C(c3ccc(F)cc3)Nc3ncnn32)cc1 (stereo not drawn)	-43	-64	-52	-31	-63	-38	.	.	.
CNc1ccccc1C(C)(C)c1cc(-c2cccc([N+](=O)[O-])c2)no1	-58	-75	-3	14	-11	5	.	.	.
COC(=O)[C@]12C[C@H](CC(=O)N3CCOCC3)C(=O)N(Cc3ccco3)C1=C[C@H](C(C)(C)C)O[C@@H]2C	.	.	-18	7	.	.	.	.	.
COC(=O)c1ccc(Oc2cc(C)nc(-n3nc(C)cc3C)n2)cc1	-22	19	25	-64	31	52	64*	60*	18
CCCc1c(CC)c(=N)c2ccccc2n1C	13	-8	.	.	8	51	59*	24	1
CCCC1=Nc2cc(C(=O)N3CCCC3)ccc2Sc2ccc(C)cc21	-10	-4	-5	14	-12	53	34	3	15
CC[N+](CC)(CC#Cc1ccccc1)CC#Cc1ccccc1	6	25	5	10	12	68*	71*	22	19
O=C(CSCSCC(=O)NCC1CCCO1)NCC1CCCO1 (stereo not drawn)	-1	6	-15	11	1	96*	11	20	-16
COc1cc(Nc2c3ccccc3nc3ccccc23)cc(OC)c1OC	5	-16	-81	-10	-37	61*	31	16	-43
COc1ccc(C(=O)C(CN2CCOCC2)c2ccccc2)cc1F (stereo not drawn)	16	24	37	-22	-14	55	17	1	19
Cc1nc2ccc(S(=O)(=O)NCC(=O)N(C)Cc3ccc(F)cc3)cc2s1	.	.	-2	4	.	.	.	.	.
CC1(C)CC(=O)C=C(Nc2ccccc2NC(=O)c2cc(F)ccc2F)C1	.	.	-17	1	.	.	.	.	.
COc1ccccc1NC(=O)Cn1cc(C(=O)c2ccco2)c2ccccc21	3	9	-4	-11	-7	56*	69*	38*	31*
Cc1ccc(Cn2cc(CN(C(C)(C)C)S(=O)(=O)c3ccc(F)cc3Br)nn2)cc1	.	.	28	16	.	.	.	.	.
CC[n+]1c(/C=C/N(C)c2ccccc2)oc2ccc(Cl)cc21	11	17	7	-2	12	79*	83*	27*	39*
O=C(Nc1ccccc1)Nc1c(-c2ccccc2)nc2ncccn12	.	.	-9	6	.	.	.	.	.
CC(=O)Nc1cc(-c2cccc(F)c2)cn2c(-c3ccc(F)cc3)cnc12	1	-23	13	13	-23	.	.	.	.
COc1cc(C(=O)NC2CCN(C)CC2)ccc1Nc1ncc2c(n1)N(C1CCCCC1)CCC(=O)N2C	-41	-7	-171	-111	42	82*	79*	19	-70
CCOC(=O)CNC(=O)CSc1nc(-c2ccccc2)ns1	-1	17	-7	-28	-1	62*	27	17	3
COc1cccc2[nH]c3c(N4CCN(Cc5ccc6c(c5)OCO6)CC4)ncnc3c12	.	.	-8	-14	.	.	.	.	.
CC(C)CN1C(=O)[C@]2(CC(=O)N(C)C2c2ccccc2)c2cc(-n3cc(CCCC#N)nn3)ccc21 (stereo partly drawn)	.	.	4	5	.	.	.	.	.
c1ccc(C[n+]2cccc(-c3ccccc3)c2)cc1	22	11	-8	-6	5	57*	57*	15	10
SMILES	NCOA1 inh	NCOA3 inh	NCOA2 inhibitor	COUP-TFII inh	NR5A2 inv ag	Gli-Sufu antag	Gli-Sufu confirm	SufuKO cytotox	Wnt3a cs
Clc1ccc(-n2c(SCc3cccc4ccccc34)nnc2-c2ccccn2)cc1	.	.	27	24	.	.	.	.	.
CC(C)C[C@@H](CO)N1Cc2nnn(Cc3ccccc3)c2-c2ccccc2S1(=O)=O	.	.	18	2	.	.	.	.	.
N#Cc1c(-c2ccccc2)cc(C2CC2)nc1N	-10	-8	-18	-8	3	50	22	24	-14
O=C(NC1CCCCN(Cc2ccc(Cl)cc2)C1=O)c1cccc2nsnc12 (stereo not drawn)	.	.	-1	12	.	.	.	.	.
COCCCNC(=S)N1CCN(S(=O)(=O)c2ccc(OC)cc2)CC1	0	9	-10	10	-3	69*	11	16	-6
CCC(C(=O)Nc1ccccc1N1CCCC1)c1ccccc1F (stereo not drawn)	.	.	10	17	.	.	.	.	.
COc1ccc(-c2noc(CCC(=O)NC3CCCCCC3)n2)cc1	4	-7	-21	-13	-3	9	.	.	.
Oc1ccc(/C=N/Nc2nccnc2Cl)c(O)c1	-40	-3	7	-46	-60	45	.	.	.
Clc1ccc(-c2nnc(SCc3cccc4ccccc34)n2Cc2ccco2)cc1	.	.	25	5	.	.	.	.	.
COc1ccc(/C=C2/SC(=S)N(CCCC(=O)Nc3cccc(O)c3)C2=O)cc1	-5	1	29	14	24	62*	58*	0	-21
Cc1cc(C)cc(-n2ncc3c2CCCC3NC(=O)C2(C(N)=O)CC2)c1 (stereo not drawn)	4	7	24	12	-5	8	.	.	.
CC1(C)C2CCC1(C)C(OCC[N+](C)(C)CC(=O)OC1CCCCC1)C2 (stereo not drawn)	-7	12	-22	-1	11	79*	75*	32*	22
O=C(OC12CCCN(C1)/C(=C/c1ccc(Cl)cc1)C2)c1ccc(F)cc1 (stereo not drawn)	.	.	19	-4	.	.	.	.	.
COc1ccc(CN(C)CC#Cc2ccccc2)c(OC)c1	.	.	-10	-9	.	.	.	.	.
Cc1ccc(C)c(C(=O)CN2C(=O)c3ccccc3S2(=O)=O)c1	-40	-67	-19	-14	-31	27	.	.	.
Cc1nc(N2CCN(C(=O)c3cnccn3)CC2)c2c3c(sc2n1)CC(C(C)(C)C)CC3 (stereo not drawn)	-21	-6	-4	5	5	51	22	5	2
COc1cccc(C(=O)C2CCCN(C(=O)c3ccc(C#CC(C)(C)O)cc3)C2)c1 (stereo not drawn)	-10	8	-10	18	2	60*	18	14	-45

Source: PubChem
